The text below walks through data of PubChem BioAssay (Tox21).

Molecules are shown by their SMILES. Values joined by “and” are separate entries in the source; they are usually repeats but may differ in a detail not shown here. Equal values may be shown once. Records with an inconclusive call do not appear. A call without a number means that no potency is given here. Where a structure was tested more than once in an assay, its records may differ in their call. Active and inactive are the calls of the source. Calls follow the shape of the full dose curve.
Potency is read from the fitted curve at half-maximal effect.

This test can be described thus: qHTS assay to identify small molecule antagonists of the sonic hedgehog signaling (Shh) pathway (AID 1259369). Also: nearly all actives have a fitted effect of over 45% in size. Particulars: NIH/3T3 Gli1-Luc reporter, Shh antagonist, luminescence 24 h; series mostly up to 92.4 µM; activity change, negative = inhibition: at the top concentration. From the text:
U.S. Tox21 Program National Center for Advancing Translational Sciences [NCATS] NIH Chemical Genomics Center [NCGC] U.S. Environmental Protection Agency [EPA] National Institutes of Environmental Health Sciences [NIEHS] National Toxicology Program [NTP] U.S. Food and Drug Administration [FDA] Tox21 Assay Overview: The sonic hedgehog (Shh) pathway is essential for normal embryonic development. Dysregulation of the Shh pathway can cause severe developmental defects in organs. Therefore chemicals that interfere with the pathway are potential developmental toxicants. A cell line designated 3T3Gli1-Luc (DMB/OARSA/CFSAN/FDA, Laurel, MD), a NIH/3T3 derived clone containing stably integrated Gli1-Luc reporter is used to detect chemical interference of the Shh pathway, by changes in the expression of the firefly Luc gene under the control of the Gli1 transcriptional response element. This cell line was used to screen Tox21 libraries for identifying and prioritizing the potential developmental toxicants that interfere Shh pathway. Conditioned medium-stimulated mode was used to screen for chemicals inhibiting Shh signaling.
Tox21 Assay Protocol Summary: 3T3 Gli1-Luc cells were dispensed at 2,000 per well in 5uL of culture medium into white solid bottom 1536-well plates (Greiner Bio-One, Monroe, NC) using a Multidrop Combi (Thermo Scientific, Waltham, MA) dispenser. The assay plates were incubated at 37 C and 5% CO2 for 4hr, and then 23nL of compounds dissolved in DMSO and positive control were transferred using a Pintool station (Wako, San Diego, CA). The compound transfer was followed by the addition of 1ul conditioned medium or assay buffer using two separate tips of Flying Reagent Dispenser (FRD, Aurora Discovery, San Diego, CA). The assay plates were incubated at 37C and 5% CO2 for 24hr. For luciferase read, 4uL of Amplite Luciferase reporter gene assay reagent (AAT Bioquest, Inc. Sunnyvale, CA) was added to each well of the assay plates using FRD and incubated at room temperature for 30min. The luminescence signal was measured using a ViewLux plate reader (Perkin Elmer, Shelton, CT).
Background: In qHTS, concentration-response curves come from the screen itself.
For the compound `C[C@H]1C[C@@H]2[C@H]([C@@H](O)C[C@@]3(C)[C@H]2CC[C@]3(O)C(=O)CO)[C@@]2(C)C=CC(=O)C=C12`, the “activity change, negative = inhibition” value is -26.5% [at 42.5 µM] (inactive).
Consider `CC(=O)CC(=O)Nc1ccccc1C`, for which the Potency result was “inactive”.
Still for that read-out and setting: in the case of `COS(C)(=O)=O` it was “inactive”; in that of `CCCC(C)=O`, “inactive”.
Turning to `CCN(CC)CCCC(C)Nc1ccnc2cc(Cl)ccc12` (stereo not given), the Potency was 5.8 µM (active) and the activity change, negative = inhibition was -20.4% [at 8.39 µM] (inactive).
Consider `CN(C)CCCN`, for which the Potency result was “inactive”.
The same measure, in the same setting: the value for `C=C(C)C(=O)O[C@H]1C[C@@H]2CC[C@@]1(C)C2(C)C` was “inactive”; that for `OCc1cccnc1` was “inactive”; that for `Nc1ccccc1[N+](=O)[O-]` was “inactive”.
Still for that read-out and setting: in the case of `CN(C)CCC(c1ccc(Cl)cc1)c1ccccn1` (stereo not given) it was 24.4 µM (active) and 17.2 µM (active).
For the compound `CCc1ccc(CCOc2ccc(CC3SC(=O)NC3=O)cc2)nc1` (stereo not given), the “activity change, negative = inhibition” value was -19.2% [at 42.5 µM] (inactive).
`c1ccc2c(c1)ccc1ccccc12`: the Potency entry is “inactive”.
With `Cc1occc(=O)c1O`, the Potency result is “inactive”.
For the compound `CCc1cccc(C)c1N`, the “activity change, negative = inhibition” value was 0.664% (inactive).
As for `Fc1ccc(Br)cc1`, the Potency result is “inactive”.
On to `CCCCN(CCCC)CCCC`, for which the Potency entry is “inactive”.
With `Cc1cccnc1`, the Potency result is “inactive”.
Take `O=S(=O)(O)c1ccc2ccccc2c1`: the Potency result is “inactive”.
As to `Cc1cc(C)c(C)cc1C`, the Potency result was “inactive”.
Same read-out and setting: the value for `CC(c1cc2ccccc2s1)N(O)C(N)=O` (stereo not given) was “inactive”.
Still for that read-out and setting: in the case of `O=P(OC(CCl)CCl)(OC(CCl)CCl)OC(CCl)CCl` it was “inactive”; in that of `CN(C)CCC(c1ccccc1)c1ccccn1` (stereo not given), “inactive”; in that of `CC(=O)CC(=O)Nc1ccccc1`, “inactive”.
The same measure, in the same setting: in the case of `NNc1nncc2ccccc12` it was “inactive”.
As to `COc1ccc2cc([C@H](C)C(=O)O)ccc2c1`, the Potency result was “inactive”.
Same read-out and setting: the value for `CCCCCC(N)=O` was “inactive”; that for `CCC(O)OC(O)CC` (stereo not given) was “inactive”.
For the compound `O=C(Oc1ccccc1)c1ccccc1`, the Potency result is “inactive”.
In the case of `CCCCCCCCCCCCOCCO`, the Potency is 27.3 µM (active) and inactive.
Still for that read-out and setting: the value for `CCCCCOC(C)=O` was “inactive and 27.3 µM (active)”; that for `CC(=O)Nc1ccccc1` was “inactive”.
Still for that read-out and setting: the value for `O=[N+]([O-])c1ccc(/C=C/c2ccc([N+](=O)[O-])cc2S(=O)(=O)O)c(S(=O)(=O)O)c1` was “inactive”; that for `O=C(O)CCCCCCCCCCC(=O)O` was “inactive”; that for `FC(F)(F)c1ccc(Cl)c(Cl)c1` was “inactive”.
With `O=c1[nH]nnc2ccccc12`, the Potency result is “inactive”.
For the compound `CC(C)CC(=O)CC(C)C`, the Potency entry was “inactive”.
Same read-out and setting: the value for `C=CCNC(N)=S` was “inactive”.
In the case of `Cc1ccc(N(C)C)cc1`, the “activity change, negative = inhibition” value was 10.2% (inactive).
With `O=C(O)c1ccc(C(=O)O)cc1`, the Potency result is “inactive”.
